Results taken from PubChem BioAssay (Tox21).
Inconclusive results are not listed. Calls of active or inactive are those of the source. Unless noted, the call rests on the fitted dose curve; in most records, active means well fitted curve in the direction sought with a large enough effect in the repeat runs; inconclusive means weak or mixed curves; inactive means no such curve, though single readings can be large; an effect the other way counts as inactive or inconclusive.

What was measured:
[1] = qHTS assay for small molecules that induce genotoxicity in human embryonic kidney cells expressing luciferase-tagged ATAD5 (AID 651632); further: nearly all actives have a fitted effect of over 15% in size
Summary of the method: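 Luminescence read-out: after 16 hr compound exposure at 37C, ATAD5-luciferase HEK293T cells received Amplite, 30 min RT, then CCD imaging. A rise in signal marks genotoxic stress.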

[2] = qHTS assay for small molecule agonists of the p53 signaling pathway - cell viability (AID 651633; calls by dose curve;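 further: p53RE-bla HCT reporter cells with a stable beta-lactamase p53 reporter; series mostly up to about 83 µM; nearly all actives have a fitted effect of over 30% in size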)
Summary of the method: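 Viability counter-read: CellTiter-Glo luminescence (30 min, room temperature) in the same p53RE-bla plates. These plates had been exposed to compounds for 16 h at 37 C.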

[3] = qHTS assay for small molecules that induce genotoxicity in human embryonic kidney cells expressing luciferase-tagged ATAD5 - cell viability (AID 651634; calls by dose curve; further: nearly all actives have a fitted effect of over 25% in size)
Summary of the method: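 HEK293T ATAD5-luc cells, 2,000/well; compound 15.5 hr, 37C/5% CO2; CellTiter-Fluor 30 min, 37C; fluorescence read.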

[4] = qHTS assay for small molecule disruptors of the mitochondrial membrane potential - cell viability (AID 720634; calls by dose curve;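 further: human HepG2 liver cancer cells; series mostly up to about 83 µM; nearly all actives have a fitted effect of over 20% in size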)
Summary of the method: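 Luminescence from CellTiter-Glo (ATP content) gave viability in HepG2 cells, read in the same wells as the MMP dye assay after 1 hr compound exposure at 37 C.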

[5] = qHTS assay to test for compound auto fluorescence at 590 nm (red) in HepG2 cells (AID 720674)
Summary of the method: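 1 hr compound incubation on HepG2 cells, 37 C, 5% CO2; plate read ex 540 nm / em 590 nm; intensities reported as Rose Bengal sodium equivalents.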

[6] = qHTS assay to test for compound auto fluorescence at 535 nm (green) in HepG2 cells (AID 720675)
[7] = qHTS assay to test for compound auto fluorescence at 460 nm (blue) in HEK293 cells (AID 720678)
Summary of the method: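 HEK293 cells (2,000/well, medium with 10% dialyzed FBS) attached 4-5 hr, then exposed to compound overnight at 37C, 5% CO2. Blue fluorescence read at 405/460 nm, with triamterene as reference fluorophore.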

[8] = qHTS assay to test for compound auto fluorescence at 590 nm (red) in HEK293 cells (AID 720679)
Summary of the method: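 HEK293 cells (2,000/well, 10% dialyzed FBS) attached 4-5 hr, then dosed with compound or DMSO and incubated overnight at 37C, 5% CO2. Red fluorescence read at 540/590 nm, Rose Bengal sodium as reference fluorophore.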

[9] = qHTS assay to test for compound auto fluorescence at 535 nm (green) in HEK293 cells (AID 720680)
[10] = qHTS assay to test for compound auto fluorescence at 460 nm (blue) in HEK293 cell free culture (AID 720681)
Summary of the method: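 Blue fluorescence (Ex 405/Em 460 nm, triamterene-equivalent) was read immediately after pin transfer of compound or DMSO into medium (DMEM, 10% FBS) without cells.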

[11] = qHTS assay to test for compound auto fluorescence at 535 nm (green) in HEK293 cell free culture (AID 720682)
Summary of the method: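 Fluorescein serves as the green reference fluorophore; each compound's intrinsic emission at 535 nm (excitation 485 nm) is reported as an equivalent amount of that dye, measured in serum-containing DMEM without cells.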

[12] = qHTS assay to test for compound auto fluorescence at 590 nm (red) in HepG2 cell free culture (AID 720684)
Summary of the method: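 Cell-free; medium MEM + 10% FBS; compound or DMSO added by pintool; read Ex 540/Em 590 nm; Rose Bengal sodium as red reference fluorophore.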

[13] = qHTS assay to test for compound auto fluorescence at 460 nm (blue) in HepG2 cell free culture (AID 720685)
Summary of the method: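 Cell-free plates of MEM plus 10% FBS received 23 nL compound or DMSO vehicle; blue-channel (405/460 nm) intensity scored against triamterene as reference fluorophore.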

[14] = qHTS assay to test for compound auto fluorescence at 535 nm (green) in HepG2 cell free culture (AID 720686)
[15] = qHTS assay to test for compound auto fluorescence at 460 nm (blue) in HepG2 cells (AID 720687)
Summary of the method: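 Blue-channel autofluorescence (Ex/Em 405/460 nm, triamterene-equivalent) was measured after 1 hr compound exposure at 37 C, 5% CO2. Cells were HepG2, plated overnight at 37 C in MEM plus 10% FBS.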

[16] = qHTS assay for small molecule agonists of the p53 signaling pathway (AID 651631; calls by dose curve; further: nearly all actives have a fitted effect of over 15% in size)
Summary of the method: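 Read-out is beta-lactamase FRET fluorescence measured 2 h after substrate addition at room temperature, in HCT-116 cells with a p53 response element-driven reporter exposed to compounds for 16 h at 37 °C.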

[17] = qHTS assay for small molecule disruptors of the mitochondrial membrane potential (AID 720635)
Summary of the method: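 Mitochondrial membrane potential tracked with Mito-MPS dye, red aggregates (ex 540/em 590 nm) against green monomers (ex 490/em 535 nm). Compound treatment 1 hr at 37C, dye 30 min in HepG2.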

[18] = qHTS assay to test for compound auto fluorescence at 590 nm (red) in HEK293 cell free culture (AID 720683)
Summary of the method: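 Red-channel autofluorescence of compounds in culture medium (DMEM, 10% FBS), no cells, measured at 540/590 nm. Rose Bengal sodium is the reference fluorophore for equivalence.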

[19] = biological target: Glucocorticoid receptor (Homo sapiens) (UniProt P04150); experiment: qHTS assay to identify small molecule agonists of the glucocorticoid receptor (GR) signaling pathway (AID 720691; active means well fitted activation curve with a large enough effect in the signal ratio in the repeat runs, not every such curve was filed as active; the % refers to the signal ratio)
Summary of the method: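 HeLa GR-bla reporter line; cells pre-incubated 4 h, compound in DMSO 18 h at 37 C; LiveBLAzer B/G FRET substrate 2 h RT; fluorescence intensity read-out.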

[20] = biological target: Glucocorticoid receptor (Homo sapiens) (UniProt P04150); experiment: qHTS assay to identify small molecule antagonists of the glucocorticoid receptor (GR) signaling pathway (AID 720692; active means well fitted inhibition curve with a large enough effect in the signal ratio in the repeat runs, not every such curve was filed as active; the % refers to the signal ratio)
Summary of the method: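 Read-out: beta-lactamase FRET substrate fluorescence, 2 h at room temperature, in HeLa cells stably carrying a GRE-driven bla reporter. Compounds were co-incubated with 5 nM dexamethasone agonist (final) for 18 h at 37 C.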
On the % scale 0 is the no-effect control and ±100 the full control effect.

Glucocorticoid receptor (Homo sapiens), sequence (P04150 whole entry, looked up): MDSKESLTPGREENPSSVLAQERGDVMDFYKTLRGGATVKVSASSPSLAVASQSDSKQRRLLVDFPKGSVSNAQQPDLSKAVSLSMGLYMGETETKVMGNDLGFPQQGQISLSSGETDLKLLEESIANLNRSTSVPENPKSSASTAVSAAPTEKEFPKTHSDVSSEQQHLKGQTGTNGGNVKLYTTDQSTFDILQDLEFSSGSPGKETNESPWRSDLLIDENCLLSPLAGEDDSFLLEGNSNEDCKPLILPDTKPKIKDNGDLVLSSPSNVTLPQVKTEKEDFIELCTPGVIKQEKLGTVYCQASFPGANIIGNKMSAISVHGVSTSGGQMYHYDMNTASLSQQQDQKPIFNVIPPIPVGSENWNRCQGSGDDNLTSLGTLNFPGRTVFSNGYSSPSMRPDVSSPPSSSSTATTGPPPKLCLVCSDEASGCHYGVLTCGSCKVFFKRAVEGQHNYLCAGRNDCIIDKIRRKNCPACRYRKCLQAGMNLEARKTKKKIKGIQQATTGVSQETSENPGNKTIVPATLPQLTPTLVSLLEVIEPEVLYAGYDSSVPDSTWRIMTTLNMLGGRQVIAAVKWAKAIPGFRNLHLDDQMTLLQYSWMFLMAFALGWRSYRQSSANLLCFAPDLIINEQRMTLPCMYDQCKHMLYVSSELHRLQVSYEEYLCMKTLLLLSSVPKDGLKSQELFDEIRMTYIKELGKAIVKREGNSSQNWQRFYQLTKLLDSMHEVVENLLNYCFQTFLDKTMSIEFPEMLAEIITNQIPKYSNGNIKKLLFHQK

O=C(Nc1ccccc1)c1cc([N+](=O)[O-])ccc1Cl
inactive: Potency [1] | Potency [2] | Potency [3] | Potency [4] | outcome [5] | outcome [6] | Potency [7] | outcome [8] | outcome [9] | Potency [10] | outcome [11] | outcome [12] | outcome [13] | outcome [14] | outcome [15]

CC(CCl)OC(C)CCl (stereo not drawn)
inactive: Potency [16] | Potency [3] | Potency [4] | Potency [17] | outcome [5] | outcome [6] | Potency [7] | outcome [8] | outcome [9] | Potency [10] | outcome [11] | outcome [18] | outcome [12] | outcome [14] | outcome [15] | Potency [19] | Potency [20]

OCCOc1cccc(OCCO)c1
inactive: Potency [1] | Potency [2] | Potency [3] | Potency [4] | Potency [17] | outcome [5] | outcome [6] | Potency [7] | outcome [8] | outcome [9] | Potency [10] | outcome [11] | outcome [18] | outcome [12] | outcome [13] | outcome [14] | outcome [15]

Clc1cccc(C(c2ccc3nc[nH]c3c2)n2ccnc2)c1 (stereo not drawn)
inactive: Potency [2] | Potency [3] | Potency [4] | outcome [5] | Potency [7] | outcome [8] | outcome [9] | outcome [11] | outcome [18] | outcome [12] | outcome [13] | outcome [14] | outcome [15]

O=C(O)c1ccc2c(c1)nc(C(=O)NC1CCN(C3CC3)CC1)n2Cc1cc(-c2ccc(Cl)s2)on1
inactive: Potency [1] | Potency [3] | fluorescence, relative to Rose Bengal [5] 0.429% [at 18.6 µM] | fluorescence, % of fluorescein control [6] -0.0395% [at 18.6 µM] | fluorescence, % of triamterene [7] 0.0005% [at 18.6 µM] | fluorescence, % of fluorescent control [8] 0.147% [at 18.6 µM] | fluorescence, % of fluorescein [9] -0.0247% [at 18.6 µM] | fluorescence, % of fluorescent control [10] 0.0923% [at 18.6 µM] | activity change [11] -0.024% [at 18.6 µM] | fluorescence, % of fluorescent control [18] 0.116% [at 18.6 µM] | fluorescence, % of Rose Bengal [12] -0.135% [at 18.6 µM] | fluorescence, % of fluorescent control [13] -0.029% [at 18.6 µM] | fluorescence, % of fluorescein control [14] -0.0042% [at 18.6 µM] | fluorescence, % of fluorescent control [15] 0.0789% [at 18.6 µM]

N#C[C@@H]1CC(F)(F)CN1C(=O)CNC1CC2CCC(C1)N2c1ncccn1 (stereo partly drawn)
inactive: Potency [2] | Potency [3] | Potency [4] | outcome [5] | Potency [7] | outcome [8] | outcome [9] | Potency [10] | outcome [11] | outcome [18] | outcome [12] | outcome [13] | outcome [14] | outcome [15] | Potency [19] | Potency [20]

C=CC(=O)NC(C)(C)C
inactive: Potency [2] | Potency [3] | Potency [4] | outcome [5] | outcome [6] | Potency [7] | outcome [8] | outcome [9] | Potency [10] | outcome [11] | outcome [12] | outcome [13] | outcome [14] | Potency [19] | Potency [20]

CCCC1CCOC(C)S1 (stereo not drawn)
inactive: Potency [1] | Potency [3] | Potency [4] | Potency [17] | outcome [5] | outcome [6] | Potency [7] | outcome [8] | outcome [9] | Potency [10] | outcome [11] | outcome [18] | outcome [12] | outcome [13] | outcome [14] | outcome [15] | Potency [19] | Potency [20]

CCOCCn1c(N2CCCN(C)CC2)nc2ccccc21
inactive: Potency [1] | Potency [2] | Potency [3] | Potency [17] | outcome [5] | outcome [6] | Potency [7] | outcome [8] | outcome [9] | Potency [10] | outcome [11] | outcome [18] | outcome [12] | outcome [13] | outcome [14]

CCOc1ccc2c(c1)C(C)CC(C)(C)N2 (stereo not drawn)
inactive: Potency [1] | Potency [3] | outcome [5] | outcome [6] | Potency [7] | outcome [8] | outcome [9] | Potency [10] | outcome [11] | outcome [18] | outcome [12] | outcome [14] | Potency [20]
